{"source": "PubChem BioAssay AID504462", "about": "(Sanford-Burnham Center for Chemical Genomics, 2011)", "note": "In all, about 340,000 compounds went through this assay and about 1,700 (0.5%) were called active. No stated cut-off is given here; in the data, active means inhibition above about 40%; inactive means the rest. Shown is part of a subset that was picked to be rich in actives.", "data": [{"biological_target": "Cysteine protease ATG4B (Homo sapiens) (UniProt Q9Y4P1)", "sequence (Q9Y4P1 whole entry, looked up)": "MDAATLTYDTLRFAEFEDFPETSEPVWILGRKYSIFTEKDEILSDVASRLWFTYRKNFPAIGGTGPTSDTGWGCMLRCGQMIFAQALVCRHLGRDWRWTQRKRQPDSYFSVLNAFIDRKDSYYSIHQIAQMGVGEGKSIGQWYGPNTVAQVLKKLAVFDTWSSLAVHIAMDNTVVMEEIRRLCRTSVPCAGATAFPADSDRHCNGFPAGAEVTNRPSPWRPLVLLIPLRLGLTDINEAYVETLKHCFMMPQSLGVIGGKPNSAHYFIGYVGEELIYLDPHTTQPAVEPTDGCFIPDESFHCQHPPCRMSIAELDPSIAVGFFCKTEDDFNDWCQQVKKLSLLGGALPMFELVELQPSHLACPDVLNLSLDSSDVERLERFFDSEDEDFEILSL", "test": "blockers of ATG4B cysteine protease activity – biochemical, fluorescence, uHTS, primary screen (AID 504462)", "details": "ATG4B cleavage of LC3-PLA2, NBD-HPC fluorescence, 1 h; at 8.33 µM; hits give high values", "values": [{"smiles": "O=C(CSc1nnc(-c2cccs2)n1Cc1ccccc1)N1CCc2ccccc2C1", "inhibition": "31.5% (inactive)"}, {"smiles": "Fc1cccc(Cl)c1CSc1ccc(-c2ccco2)nn1", "inhibition": "41.7% (active)"}, {"smiles": "CCOc1cccc(/C=N/N2C(=O)CSC2=S)c1O", "inhibition": "-2.71% (inactive)"}, {"smiles": "Cc1ccc(C)c2c1cc(C)c1nnc(SCC(=O)Nc3cccc(C(=O)O)c3)n12", "inhibition": "-4.22% (inactive)"}, {"smiles": "NS(=O)(=O)c1cc(Cl)c(Cl)c(S(N)(=O)=O)c1", "inhibition": "7.96% (inactive)"}, {"smiles": "CCOC(=O)C1=C(C)c2ccccc2OC1(C)C(=O)OCC", "note": "(stereo not drawn)", "inhibition": "2.41% (inactive)"}, {"smiles": "O=C(/C=C/NNC(=O)c1cccc(Br)c1)c1ccccc1", "inhibition": "8.45% (inactive)"}, {"smiles": "Cc1ccc(NNC(=O)C2CCC2)cc1C", "inhibition": "-8.25% (inactive)"}, {"smiles": "CCOC(=O)C(C)Sc1nc2ccccc2c(=O)n1CC1CCCCC1", "note": "(stereo not drawn)", "inhibition": "41.4% (active)"}, {"smiles": "Cc1ccc(NC(=O)CC2S/C(=N/N=C3\\CCCc4ccccc43)NC2=O)cc1", "note": "(stereo not drawn)", "inhibition": "41.3% (active)"}, {"smiles": "COCCN1C=C2C(=O)C(C)(OC(=O)C3CCCC3)C(=O)C=C2C=C1c1ccsc1", "note": "(stereo not drawn)", "inhibition": "2.63% (inactive)"}, {"smiles": "CC1=C/C(=N\\OS(=O)(=O)c2ccccc2)C=CC1=O", "inhibition": "-2.58% (inactive)"}, {"smiles": "Cc1nc2ccccc2c(C)c1C(=O)c1ccc(F)cc1", "inhibition": "-2.83% (inactive)"}, {"smiles": "C=CCOC(=O)c1ccccc1C(=O)OCC=C", "inhibition": "-32.7% (inactive)"}, {"smiles": "CCOC(=O)c1c(C)[nH]c2c1-c1ccccc1C(=O)C2=O", "inhibition": "47% (active)"}, {"smiles": "O=C(NCCCc1ccccc1)C(=O)c1c[nH]c2ccccc12", "inhibition": "0.84% (inactive)"}, {"smiles": "O=C(CSc1ncnc2c1oc1ccccc12)NC1CCCC1", "inhibition": "-1.46% (inactive)"}, {"smiles": "Cc1ccc(OCCOc2cccc(/C=N/NC(N)=O)c2)cc1", "inhibition": "-2.28% (inactive)"}, {"smiles": "COc1ccc(Br)cc1/C=N/Nc1ccc(S(=O)(=O)Nc2ccccc2C(=O)O)cc1[N+](=O)[O-]", "inhibition": "12.8% (inactive)"}, {"smiles": "COC(=O)N/N=C/c1c[n+]([O-])c2ccccc2[n+]1[O-]", "inhibition": "-2.96% (inactive)"}, {"smiles": "COc1ccc(NCCc2ccccn2)cc1", "inhibition": "-5.58% (inactive)"}, {"smiles": "COc1cccc(/C=N/Nc2ccc(S(=O)(=O)Nc3ccccc3C(=O)O)cc2[N+](=O)[O-])c1O", "inhibition": "42.3% (active)"}, {"smiles": "CCN=C1S/C(=C\\c2cc(Br)ccc2OCC(=O)OCC)C(=O)N1CC", "inhibition": "-7.54% (inactive)"}, {"smiles": "COc1ccc(NC(=O)CNc2cc(S(=O)(=O)N3CCOCC3)ccc2N2CCOCC2)c(OC)c1", "inhibition": "-0.66% (inactive)"}, {"smiles": "Cc1ccc(C2=Nc3c(ccc4ccccc34)C(c3ccncc3)=NN2)cc1", "inhibition": "60.3% (active)"}, {"smiles": "Cn1c(SCc2c(F)cccc2Cl)nnc1-c1cnccn1", "inhibition": "-6.8% (inactive)"}, {"smiles": "Cc1ccc(Nc2ccc(C(N)=O)cc2[N+](=O)[O-])cc1", "inhibition": "66.7% (active)"}, {"smiles": "Cc1c(/C=N\\NC(=O)c2cc3ccccc3o2)c2ccccc2n1C", "inhibition": "-15.2% (inactive)"}, {"smiles": "COc1ccc(C)cc1NC(=O)CSc1nnc2ccc(-c3ccccn3)nn12", "inhibition": "-1.16% (inactive)"}, {"smiles": "COc1cccc(-c2coc3cc4oc(=O)c(CC(=O)O)c(C)c4cc23)c1", "inhibition": "2.29% (inactive)"}, {"smiles": "CCn1c(Cc2ccc(OC)cc2)nnc1SCC(=O)Nc1ccc(N2CCOCC2)cc1", "inhibition": "-5.02% (inactive)"}, {"smiles": "Cc1ccc(Oc2cc(NC(=O)CCCn3nc(C)c([N+](=O)[O-])c3C)cc([N+](=O)[O-])c2)cc1", "inhibition": "62% (active)"}, {"smiles": "COc1ccc(NS(=O)(=O)c2cc(NC(=O)COc3ccccc3F)ccc2OC)cc1", "inhibition": "-14.9% (inactive)"}, {"smiles": "C=C(C)CSc1nc(N)c2c3c(sc2n1)CCC3", "inhibition": "17.7% (inactive)"}, {"smiles": "Cc1ccc(CCC(=O)Nc2ncc(Cc3cc(Cl)ccc3Cl)s2)o1", "inhibition": "0.02% (inactive)"}, {"smiles": "O=C(c1ccc(S(=O)(=O)N2CCCC2)cc1)N1CCN(c2ccccc2F)CC1", "inhibition": "0.98% (inactive)"}, {"smiles": "O=C(CN(C(=O)c1csnn1)c1cccc(Cl)c1)NC1CCCC1", "inhibition": "5.82% (inactive)"}, {"smiles": "CCc1ccc(-n2c(SCc3cc(=O)n4cc(Br)ccc4n3)nc3[nH]ncc3c2=O)cc1", "inhibition": "-11.3% (inactive)"}, {"smiles": "CC(C)(C)Cc1nnc(NC(=O)c2cc(-c3ccccc3)nc3ccccc23)s1", "inhibition": "10.4% (inactive)"}, {"smiles": "COc1cc(OC)cc(C(=O)Nc2ccc(-c3nc4ccccc4o3)c(O)c2)c1", "inhibition": "1% (inactive)"}, {"smiles": "O=C(COC(=O)Cn1[nH]c(=O)c2ccccc2c1=O)Nc1c(Cl)cccc1C(F)(F)F", "inhibition": "1.19% (inactive)"}, {"smiles": "CC1(OC(=O)C2CCCC2)C(=O)C=C2C=C(c3ccc(C#N)cc3)OC=C2C1=O", "note": "(stereo not drawn)", "inhibition": "45.7% (active)"}, {"smiles": "O=C(O)c1ccc([N+](=O)[O-])cc1Sc1ccsc1", "inhibition": "5.83% (inactive)"}, {"smiles": "CCC(C)c1ccc(NC(=S)NCc2ccccn2)cc1", "note": "(stereo not drawn)", "inhibition": "2.58% (inactive)"}, {"smiles": "CN(Cc1c(F)cccc1Cl)S(=O)(=O)c1cccs1", "inhibition": "49.8% (active)"}, {"smiles": "CC(C)CC(=O)NC(=S)Nc1ccc(F)cc1F", "inhibition": "0.36% (inactive)"}, {"smiles": "CCc1nn(-c2cc(Oc3cccc4ccccc34)nc(-c3ccccc3)n2)c(N)c1C#N", "inhibition": "-7.41% (inactive)"}, {"smiles": "CCN=C1SC(CC(=O)Nc2ccc(C)cc2)C(=O)N1CC", "note": "(stereo not drawn)", "inhibition": "-0.27% (inactive)"}, {"smiles": "COc1ccccc1Oc1ccc(N/C=C2/CCCC2=O)cc1", "inhibition": "1.94% (inactive)"}, {"smiles": "C/C=N/NC(=O)CCCC(=O)N/N=C/C", "inhibition": "-3.09% (inactive)"}, {"smiles": "c1ccc(C2=Nc3cccc4cccc(c34)N2)cc1", "inhibition": "56.3% (active)"}, {"smiles": "CN(CC(=O)Nc1cccc(F)c1)C(=O)C1CC(=O)N(CCc2ccccc2)C1", "note": "(stereo not drawn)", "inhibition": "-5.48% (inactive)"}, {"smiles": "Cc1cccc(C)c1OCC(=O)NC(Cc1c[nH]c2ccccc12)C(=O)O", "note": "(stereo not drawn)", "inhibition": "2.14% (inactive)"}, {"smiles": "O=C1C[C@@H]2c3c(cccc3CN1Cc1ccccc1)C[C@@H](O)[C@H]2O", "inhibition": "0.85% (inactive)"}, {"smiles": "CCN1CCN(C(=O)c2ccc(CN(c3ccc(C)c(C)c3)S(C)(=O)=O)cc2)CC1", "inhibition": "-3.29% (inactive)"}, {"smiles": "CC(C)(C)c1ccc(C(=O)NCc2ccco2)cc1", "inhibition": "-10.7% (inactive)"}, {"smiles": "Cc1ccc(/C=C/C(=O)O)cc1S(=O)(=O)N1CCC(Cc2ccccc2)CC1", "inhibition": "3.43% (inactive)"}, {"smiles": "O=C(COC(=O)c1ccc2c(c1)OCCO2)NCc1ccccc1Cl", "inhibition": "22.8% (inactive)"}]}]}
